# Screening data (PubChem)
# An excerpt weighted towards active compounds, which were near 21% of everything screened.
# NS1 function inh: blocks influenza NS1 protein function; Potency, µM (top dose mostly 46.1 µM), inactives show at the highest dose activity, positive = more growth; 270,000 tested, 0.4% active; AID 2326; calls by dose curve; also: potency is read from the fitted curve at half-maximal effect; actives are rising curves; nearly all actives have a fitted effect of over 50% in size
#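 Read-out: OD600 growth recovery of NS1-expressing budding yeast. Cells grown overnight at 30C in -URA glucose medium, washed, resuspended and diluted 1:100 in 2% galactose assay medium, pH 6.0. Same strain lacking NS1 served as positive control.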
# SARS PLpro yeast: blocks SARS-CoV papain-like protease in a yeast assay; S. cerevisiae expressing SARS-CoV PLpro, growth rescue; Potency, µM (highest dose often 32.9 µM), for inactives: at the highest dose activity, positive = growth rescue, usual class: activators; 330,000 tested, 0.19% active; calls by dose curve; also: potency is read from the fitted curve at half-maximal effect; 0% is about no effect; nearly all actives have a fitted effect of over 55% in size
# Shiga inhibitor: inhibitors of Shiga toxin in Vero cells; Vero cells, Shiga toxin protein synthesis inhibition reporter; inhibition, % at 38.7 µM; 290,000 tested, 9.2% active; AID 2315; in the data active = inhibition mostly above about 28%, no sharp cut-off; inactive = mostly below about 43%; also: 0% is about no effect
# Pf growth 48h: P. falciparum growth inhibition at 48 hours (one generation) | P. falciparum luciferase growth in erythrocytes, 48 h | Potency, µM (series often up to 28.7 µM), for inactives: at the top dose activity change, negative = inhibition, actives largely listed as inhibitors | 310,000 tested, 5.9% active; also: potency is read from the fitted curve at half-maximal effect; % is scaled to controls: 0 for no effect and ±100 for the full control effect
#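 Luminescence readout; reporter = integrated firefly luciferase in P. falciparum. RBC culture at 2% hematocrit, 0.1% parasitemia final, 37 C/5% CO2; decreased signal taken as growth inhibition.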
# Pf growth 96h: P. falciparum growth inhibition at 96 hours; P. falciparum luciferase reporter growth, 96 h; Potency, µM (series often up to 28.7 µM), inactives show top-dose activity change, negative = inhibition, usual class: inhibitors; 320,000 tested, 6.9% active; AID 504834; also: potency is read from the fitted curve at half-maximal effect; % is scaled to controls: 0 for no effect and ±100 for the full control effect
#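 Luminescence readout: decreased luciferase signal marks inhibited growth of reporter-expressing P. falciparum in infected red cells (2% hematocrit, 0.05% parasitemia final), exposed to compound two generations (96 h, 37 C, 5% CO2).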
# Cycloheximide cs: counter-screen hit for Shiga toxin inhibitors, cycloheximide; cell reporter, cycloheximide protein synthesis inhibition counterscreen; max response, %; 300,000 tested, 12% active; AID 2314; in the data active = max response mostly above about 13%, no sharp cut-off; inactive = mostly below about 14%; also: read at 38.3 µM for the half of the compounds with a filed dose; 0% is about no effect
# An asterisk follows results filed as active; ? = inconclusive; nt = no result given; [ ] = dose if it differs, or a comment. Unless noted, calls follow the shape of the dose curve; as a rule, active = well fitted inhibition curve with a large enough effect; inconclusive = small, poorly fitted or top-dose-only effect, or another doubt; inactive = no such curve, though single readings can be large or run the other way.
SMILES,NS1 function inh,SARS PLpro yeast,Shiga inhibitor,Pf growth 48h,Pf growth 96h,Cycloheximide cs
CCOc1ccccc1NC(=O)Nc1ccc(Br)cn1,0.0%,0.3%,5.6,18.4%,61.8%,-3.6
COCCN(C(=O)COC(=O)CCSc1ccc(F)cc1)c1c(N)n(Cc2ccccc2)c(=O)[nH]c1=O,nt,5.1%,nt,?,27.1%,nt
COc1ccccc1NC(=O)N(Cc1ccccc1)C1=NCC(C)S1 (stereo not drawn),-16.1%,0.6%,14.2,35.6%,-4.3%,15.7
CN(C)CCCN1C(=O)C(O)=C(C(=O)c2cccs2)C1c1ccccn1 (stereo not drawn),16.1%,nt,nt,nt,nt,nt
COc1ccc(Cl)cc1C(=O)Nc1ccc(S(=O)(=O)N2CCCC2)cc1,3.0%,-5.8%,-31.9,39.9%,nt,2.9
Cc1cccc(NC(=S)c2nc3ccccc3s2)c1,2.0%,0.5%,86.4*,217.3%,85.3%,27.8*
O=C(OCCNc1ccc(C(F)(F)F)cc1[N+](=O)[O-])c1cc2ccccc2oc1=O,0.5%,-0.9%,2.0,53.1%,1.0%,17.9*
COc1ccc(C(=O)COC(=O)[C@H](C)Nc2ccc(C(F)(F)F)cc2[N+](=O)[O-])cc1,-9.8%,-7.9%,-0.1,5.5%,nt,-0.2
Cn1c(=O)c2c(SCC(=O)N3CCOCC3)nc(-c3ccccc3F)nc2n(C)c1=O,13.3%,-3.9%,-5.9,?,?,-3.8
CCCCn1c2c(c(=N)c3c1CCC3)CCC2,-4.8%,?,-20.9,0.147µM*,0.0329µM*,-2.2
C/C(=N\NC(=O)OC(C)(C)C)c1cccc([N+](=O)[O-])c1,-0.6%,1.1%,28.9*,54.3%,4.4%,11.3
N#CC1(c2ccccc2)CCC(=NNS(=O)(=O)c2ccccc2)CC1 (stereo not drawn),nt,1.7%,nt,?,-6.2%,nt
O=C(NC(=S)N1CCCC1)c1ccccc1F,nt,-1.2%,nt,-25.2%,-6.1%,nt
Cc1[nH]n(-c2ccccc2)c(=O)c1/C=N/N(C)c1ccccc1,-20.3%,-0.3%,45.5*,?,?,6.7
CCCCCCCn1c2c(c(=N)c3c1CCC3)CCCC2,-38.0%,12.6%,-2.0,0.294µM*,6.4%,-2.4
COCCn1c(SCc2nc(N)nc(Nc3ccccc3C)n2)nc2ccccc2c1=O,-6.4%,4.5%,-10.1,6.2%,?,-1.5
C=C1c2cccc(O)c2C(O)=C2C(=O)[C@]3(O)C(O)=C(C(N)=O)C(=O)[C@@H](N(C)C)[C@@H]3[C@@H](O)[C@H]12,8.0%,0.7%,-2.0,?,0.465µM*,-2.7
Cc1ccc(S(=O)(=O)N2c3ccccc3NC(=O)CC2C)cc1 (stereo not drawn),3.2%,4.0%,-1.3,?,15.8%,-2.9
COCCCN(C(=O)CCOc1ccccc1C)c1c(N)n(Cc2ccccc2)c(=O)[nH]c1=O,nt,2.8%,nt,13.1µM*,?,nt
Cc1ccc(-c2nnc(Sc3nc4ccccc4o3)c3ccccc23)cc1,nt,-3.9%,-16.7,11.7µM*,3.7%,-3.6
Cc1cc(C(=O)Nc2cccnc2)no1,9.3%,4.7%,10.9,-3.1%,2.5%,-0.3
O=[N+]([O-])c1ccccc1N/N=C/c1ccc2c(c1)OCO2,-4.8%,-0.5%,68.1*,127.0%,215.0%,39.6*
Cc1cc(C(=O)Nc2ccccc2N2CCCCC2)no1,-12.7%,-0.6%,-4.4,4.2%,-2.7%,0.8
O=[N+]([O-])c1cc(C(F)(F)F)ccc1NCCOc1ccccc1,-7.0%,-3.9%,30.7*,41.2%,55.3%,47.7*
O=C(NCCCCc1ccccc1)c1ccccc1F,-37.1%,-1.8%,18.8,22.9%,9.8%,16.6*
COc1cccc(/C=C/C(=O)OCC(=O)N2c3ccccc3NC(=O)C2(C)C)c1,-1.0%,13.9%,18.5,-9.6%,?,-6.2
COc1ccc(/C=C2\N=C(SC)N(c3ccccc3OC)C2=O)cc1,nt,-8.3%,32.9,?,?,25.1*
CCNc1nc(NCC)nc(OCCNS(=O)(=O)c2ccccc2)n1,-1.9%,-2.5%,-18.7,-0.5%,10.1%,-0.3
C=Cn1cc[n+](CC(=O)c2ccc(Br)s2)c1,10.5%,18.7%,-10.6,?,3.29µM*,5.2
